Laboratory results published in the supplement of paper PMC3334620.
In all, about 33,000 sequences were measured (“E-score (-0.5 to 0.5)”: median about -8e-05, highest 2% from about 0.23 on). Shown is part of a subset that was picked to be rich in the highest values.

Target: T1, Nrg2 (UniProt P38082)
T1 sequence: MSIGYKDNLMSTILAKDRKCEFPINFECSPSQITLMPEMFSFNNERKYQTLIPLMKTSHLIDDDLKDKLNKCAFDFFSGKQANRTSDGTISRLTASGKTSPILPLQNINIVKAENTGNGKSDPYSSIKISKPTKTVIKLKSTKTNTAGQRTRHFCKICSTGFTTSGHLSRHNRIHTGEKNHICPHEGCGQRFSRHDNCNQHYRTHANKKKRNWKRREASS
Assay: PBM E-score (8-mer binding enrichment) (E-score (-0.5 to 0.5)); higher = stronger / more preferred TF binding
Details: protein concentration: 100 nM; construct: GST-full length
Outline: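 Full-length yeast transcription factors or their DNA-binding domains, GST-tagged and expressed with PURExpress, were applied at about 100-200 nM to universal all-10-mer Agilent arrays. These arrays had been made double-stranded by primer extension on fresh or once-stripped slides. Detection used fluorescent anti-GST, normalisation used masliner, and E-scores for ungapped eight-base words pooled with reverse complements came from the Universal PBM Analysis Suite.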

Point of comparison: ACACTCTC, “PBM E-score” value 0.104. Against it:
- CTTAACTA — lower, 0.0617
- GCTAACAA — lower, -0.0183
- ATTAACTA — higher, 0.136
- CAGGCCAC — lower, -0.141
- GCGTGAGC — higher, 0.142
- GGAACTCA — lower, -0.0697
- GAATGATC — lower, -0.0614
- GAATGAGA — higher, 0.114
- AAATGATA — higher, 0.225
- CAATGATA — higher, 0.128
- TAATGATA — higher, 0.243
- GAATGATA — higher, 0.247
- AGCCCTAG — lower, -0.16
- CCCTGAGG — higher, 0.236
- CACTGAGG — lower, -0.124
- GCCTGAGA — lower, -0.0991
- GCCTGAGC — lower, -0.213
- ACCTGAGG — lower, -0.134
- TCCTGAGA — lower, -0.0364
- ACCTGAGC — lower, 0.0385
- CCCTGAGC — higher, 0.236
- CCCTGAGA — higher, 0.235
- CATTTTCC — lower, 0.0879
- AGAAGCCC — lower, -0.0779
- ATTATGAC — lower, -0.0447
- AGGCAAGG — lower, -0.259
- CCTATCGC — lower, -0.134
- CATGTTGC — lower, -0.0978
- AATGTTGA — lower, -0.019
- CATGTTGA — higher, 0.258
- GAGTATTA — lower, 0.00698
- GTGTATTA — higher, 0.233
- CTGTATTA — higher, 0.147
- ATGTATTA — lower, -0.041
- CAGTATTA — higher, 0.244
- AAGTATTA — higher, 0.129
- ATACTCGA — lower, 0.0646
- AGTTCGAG — higher, 0.223
- TCCCAAAA — lower, 0.0584
- CCGGGAAC — lower, -0.00517
- ATGCGCGA — lower, 0.00379
- CTTCGCGC — higher, 0.232
- CTTCGCGA — lower, 0.0778
- CTGCGCTC — lower, -0.146
- CTGCGCGA — lower, -0.0667
- CTGCGCGC — higher, 0.306
- ATGCGCGC — higher, 0.23
- ATGCGCGG — higher, 0.121
- ATGCGCAC — higher, 0.142
- ATGCGCAA — higher, 0.182
- ATGCGCAT — higher, 0.368
- ATTCGCGC — higher, 0.159
- GTGCAGCA — lower, -0.172
- CAATTGCC — lower, -0.00722
- CAGGACTG — lower, -0.241
- CAATGCGC — higher, 0.145
- AAATGCGC — higher, 0.272
- AAATGCGG — lower, 0.0989
- AGGGGCAT — lower, 0.00378
- CTAAAAGA — lower, -0.198
- CGATATAC — higher, 0.113
- CGATATTC — higher, 0.153
- CGATATAA — higher, 0.244
- CGATATTA — higher, 0.23
- CGATATAG — higher, 0.14
- GGATATTA — higher, 0.147
- CACCGTGA — lower, -0.113
- GTATGGCA — lower, 0.0816
- CATCAGCG — lower, -0.213
- CGAAAAGA — higher, 0.199
- AGCAGTGC — lower, -0.287
- CGCAGTGA — lower, -0.0744
- AGCAGTGA — higher, 0.234
- GCGCTACC — lower, -0.139
- GTGCTGTA — lower, -0.0149
- CGGAGGCA — lower, -0.134
- AAGCGCAA — higher, 0.147
- CCCAGCAA — lower, 0.0725
- ACCAGCAA — higher, 0.245
- TCCAGCAA — lower, -0.151
- ACTTACCA — lower, 0.00217
- GTCAAACA — lower, -0.117
- AATTGCAA — lower, 0.0259
- TATTGCAA — higher, 0.253
- CATTGCAA — lower, -0.00795
- CGTTGCAA — lower, 0.0314
- TGTTGCAA — higher, 0.268
- GGTTGCAA — higher, 0.111
- CGCGGTTC — lower, 0.0879
- GGATAGCA — lower, 0.0845
- GAGTACTC — higher, 0.23
- AAGTACTC — lower, -0.0318
- CAGTACTC — lower, -0.171
- GGCGAGCC — lower, -0.0861
- CCAATACG — lower, -0.165
- ACCTCGAG — higher, 0.281
- CCCTCGAG — higher, 0.143
- ACCTCGAT — higher, 0.147
- AAGAAAAG — lower, -0.0237
- TCAATTCA — lower, 0.102
- AAGGGTAC — higher, 0.165
- AGGGGTAG — lower, -0.0372
- CAGGGTAG — higher, 0.303
- CAGGGTAC — higher, 0.235
- AAGGGTAG — lower, 0.0465
- CAGGGTAA — higher, 0.215
- AAGTCTAT — lower, -0.0746
- TAGTAAGA — higher, 0.107
- TCCCTGCA — higher, 0.25
- AGCCTGCA — lower, 0.0137
- ACCCTGCG — higher, 0.254
- CCCCTGCG — lower, -0.0622
- ACCCTGCC — lower, 0.0806
- GCCCTGCA — lower, 0.044
- ACCCTGCT — lower, 0.0589
- ACCCTGCA — higher, 0.376
- CCCCTGCA — lower, -0.00126
- ATAGGACA — lower, -0.118
- GGTCTTGA — lower, -0.0327
- ACCAAGTC — higher, 0.111
- AAAGCCCG — lower, -0.147
- AAAAGCGT — lower, -0.0481
- AAAAACTT — lower, -0.148
- CGCTGGCA — lower, 0.0236
- CGGCATTA — lower, 0.0976
- CCGCGCGA — higher, 0.202
- GCGCACGC — lower, -0.0951
- ACGCGCGG — higher, 0.192
- ACGCGATA — lower, 0.0412
- TCGCGCGA — higher, 0.138
- CCGCGATA — higher, 0.117
- TCGCACGA — lower, -0.00406
- GCGCACGA — higher, 0.238
- GCGCGATA — higher, 0.254
- ACGCGCGC — higher, 0.279
- ACGCGCGT — higher, 0.17
- GCGCGCGA — higher, 0.251
- CTTACCCA — lower, 0.0294
- AATGCAAT — lower, -0.287
- GGTCCAGA — higher, 0.125
- AGGCGGGG — lower, 0.0214
- AACGATTC — lower, 0.0537
- ACGGACGT — lower, -0.169
- GTCCAGAC — lower, -0.175
- ATCTTTGC — higher, 0.133
- ACGCGGTA — lower, -0.152
- GCGCGCAC — higher, 0.165
- GCGCGCGC — higher, 0.415
- CAGCGCGC — higher, 0.21
- GAGCGCGC — higher, 0.263
- GCGCGCCC — lower, 0.0648
- CCGCGGTA — higher, 0.119
- GAGCGCGA — higher, 0.196
- GCGCGGTA — higher, 0.271
- CCTTTCCG — lower, -0.116
- TTGAACAA — lower, -0.0525
- ACGGAAGC — lower, -0.0173
- AGCCAGCG — lower, -0.0673
- CTCGGAGA — lower, 0.0113
- ATCAGTAA — lower, 0.0691
- AGAAAGTC — lower, 0.037
- CCCTGTGA — lower, 0.059
- GCCTGTAA — lower, -0.225
- GACTGAAA — lower, 0.0848
- CCCTGTAC — higher, 0.208
- CCCTGAAC — higher, 0.282
- TACTGAAA — higher, 0.242
- CCCTGAAG — higher, 0.208
- ACCTGTGC — lower, -0.0445
- CCCTGTGC — higher, 0.263
- GCCTGAAC — lower, -0.211
- CCCTGTAA — higher, 0.294
- CACTGAAA — lower, 0.0555
